In all, about 1,300 compounds went through this assay and about 25 (2%) were called active. About 9% were inconclusive and are not listed. The sample holds actives, similar compounds and a random draw of the others, so the mix is not that of the screen. Unmarked numbers belong to inactive results. Calls come from the whole dose curve; as a rule, active = well fitted activation curve with a large enough effect; inconclusive = small, poorly fitted or top-dose-only effect; inactive = flat fitted curve, though single readings scatter.
The compounds below were run against Glucagon-like peptide 1 receptor (Homo sapiens) (UniProt P43220) (assay: qHTS of GLP-1 Receptor Agonists: Hit Validation). Details: HEK293 GLP-1R, cAMP-response luciferase, 4-6 h; series mostly up to 46.1 µM; activation: at the top concentration.
Chain of Glucagon-like peptide 1 receptor (Homo sapiens) (P43220 whole entry, looked up): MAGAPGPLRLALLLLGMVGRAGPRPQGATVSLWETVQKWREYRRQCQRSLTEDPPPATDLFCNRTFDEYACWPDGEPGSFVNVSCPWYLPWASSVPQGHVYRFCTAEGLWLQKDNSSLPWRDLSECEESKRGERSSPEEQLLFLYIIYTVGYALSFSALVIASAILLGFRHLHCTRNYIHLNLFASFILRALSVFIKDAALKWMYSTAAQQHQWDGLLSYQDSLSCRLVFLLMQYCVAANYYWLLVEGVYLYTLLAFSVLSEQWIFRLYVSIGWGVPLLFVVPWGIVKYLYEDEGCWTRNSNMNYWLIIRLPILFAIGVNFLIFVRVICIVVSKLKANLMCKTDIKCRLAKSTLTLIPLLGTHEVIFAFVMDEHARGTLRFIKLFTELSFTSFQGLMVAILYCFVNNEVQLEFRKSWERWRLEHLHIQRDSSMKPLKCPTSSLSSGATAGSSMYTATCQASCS
Outline: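 HEK293 cells stably co-expressing a cAMP-responsive luciferase reporter and GLP-1R (hypersensitive receptor for weak agonists; wild-type line for confirmation) were plated 12 h at 37 °C, exposed to compound 4-6 h, then read by luminescence after 12 min detection reagent.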
Potency is the fitted concentration of half-maximal effect.
Throughout, for activation: % of control where 0% means no effect.

SMILES	activation	Potency
COCCCNC(=S)N/N=C/c1ccc2ccccc2c1	2.83%	
Cc1cccc(C(=O)N2CCC[C@H]2C(=O)N2CCC[C@H]2C(=O)NCc2ccncc2)c1	-0.462%	
COc1ccc(-c2nn3c(COc4ccccc4)nnc3s2)cc1OC	28.5%	
COc1ccc(C2=Nn3c(nnc3-c3ccccn3)SC2)cc1OC	29.2%	
COc1cccc(/C=C/C(=O)Nc2ccc(N3CCOCC3)cc2)c1OC	0.215%	
COc1ccc(-c2cc(NC=O)c3ncc(-c4ccc(OC)c(OC)c4)n3c2)c(OC)c1		2.59 µM (active)
COc1cccc(C2CC(=O)Nc3cc(OC)c(OC)c(OC)c32)c1OC (configuration not stated)	0.189%	
COc1ccc(C(=O)Cc2ccccc2)cc1OC	1.93%	
N#Cc1nc(-c2cccs2)oc1NCc1ccco1	0.479%	
Cc1cccc(-c2nnc3sc(-c4ccccc4C)nn23)c1	21%	
CC(=O)c1cccc(N2C(=O)C3C4CCC(C4=C(C)C)C3C2=O)c1 (configuration not stated)	-0.946%	
CC(=O)c1cc(C#N)c(SCC(=O)OC(C)(C)C)nc1C	4.82%	
O=C(NC1CCCCCC1)C(=O)NC1CC1	-0.58%	
COc1ccc(-c2csc(C(C)(NC(C)=O)c3ccccc3)n2)cc1 (configuration not stated)	5.87%	
Cc1ccc(CNc2cc(-c3nn4c(C)nnc4s3)ccc2C)s1	16.4%	
COc1ccc(N(CC(=O)N/N=C/c2ccc(OC)c(OC)c2)S(=O)(=O)c2ccccc2)cc1	22.5%	
O=CNc1cc(-c2ccccc2)cn2c(-c3ccc(F)c(Cl)c3)cnc12	28%	
CC(=O)c1ccc(-c2cnc3c(NC=O)cc(-c4ccccc4Oc4ccccc4)cn23)cc1	18.1%	
COc1ccc(Cn2c(SCC#N)nc3ccc(N4CCOCC4)cc3c2=O)cc1	19.6%	
CC(C)n1nnnc1SCC(=O)N1N=C(c2cccs2)CC1c1cccs1 (configuration not stated)	-0.355%	
CCN1CCN(c2nc3sc4c(c3c3ncnn23)CC(C)CC4)CC1 (configuration not stated)	5.78%	

SMILES	activation	Potency
COc1ccc(C2=NN(C(C)=O)C(c3cccs3)C2)cc1OC (configuration not stated)	14.1%	
COc1ccc(C(C)=O)cc1COC(=O)c1ccc2c(c1)OCCO2	9.84%	
CC(=O)NC1(c2ccccc2)CCN(c2cc(C)nc(-c3ccccc3)n2)CC1	14.2%	
Cc1cc(C)nc(N2CCCC(C(=O)Nc3ccc4nc(C)c(C)nc4c3)C2)n1 (configuration not stated)	2.27%	
COc1ccc(Cc2noc(-c3ccc(OC)c(OC)c3)n2)cc1OC	7.14%	
CC(C)Cn1cnc2c(SCc3ccccc3F)nc(N)nc21	5.83%	
COc1ccc(OC)c(/C=N/n2c(-c3n[nH]c4c3CCC4)n[nH]c2=S)c1	-1.33%	
CC1CCN(CCCNC(=O)c2cc3c(Cl)nc4ccccc4c3s2)CC1	4.09%	
COc1cc2c(cc1OC)CN(C(=O)c1ccc(N3CCCC3)c([N+](=O)[O-])c1)CC2	4.86%	
Cc1cc(C)n(-c2nnc3n2N=C(c2c[nH]c4ccccc24)CS3)n1	6.87%	
Cc1nc(N2CCOCC2)c2cc(-c3ccccc3)sc2n1		8.2 µM (active)
COc1ccc(CN(C)Cc2nc(Cc3ccccc3Cl)no2)cc1OC		16.4 µM (active)
NS(=O)(=O)c1cccc(NC(=O)Nc2ccccc2)c1	-0.735%	
OC(c1ccccc1)c1nc(-c2csc3ccccc23)cs1 (configuration not stated)		7.31 µM (active)
CCc1cc(=O)oc2c3c(cc(OCC(=O)Nc4cccnc4)c12)OC(C)(C)CC3	9.92%	
COc1ccc(F)cc1-c1cc(NC(C)=O)c2ncc(-c3cc(OC)c(OC)c(OC)c3)n2c1	6.2%	
CC(OC(=O)c1ccc2ncsc2c1)C(=O)NC1CCCCC1C (configuration not stated)	2.27%	
COc1ccc([N+](=O)[O-])cc1NS(=O)(=O)c1cc(C(=O)N2CCN(C)CC2)ccc1OC	2.19%	
CCN(CC)c1nc(OC)nc(-n2nnc(C(C)=O)c2C)n1	0.606%	
Cc1ccc(NC(=O)COc2ccc(CCO)cc2-n2nc3ccccc3n2)cc1C	27.2%	
COc1cccc(OC)c1C(=O)Nc1ccc(C(=O)c2ccncc2)cc1	-0.423%	
